# Tests used:
# Assay in all cases: DAPPL (digital affinity profiling via proximity ligation, sequencing); 10 mM Tris-HCl pH 7.5, 50 mM NaCl, 1 mM DTT, 4% glycerol, room temperature, 30 min; GST-TFs on glutathione beads, 16-mer random dsDNA library, 0.1% formaldehyde crosslink after washing; high values mean tight binding
# Details in all cases: protein: recombinant; tags: N-terminal GST; dsDNA, one strand shown
# ELK1 = molecular target: T1, ELK1 (Homo sapiens, UniProt P19419 1-428)
# T1 sequence: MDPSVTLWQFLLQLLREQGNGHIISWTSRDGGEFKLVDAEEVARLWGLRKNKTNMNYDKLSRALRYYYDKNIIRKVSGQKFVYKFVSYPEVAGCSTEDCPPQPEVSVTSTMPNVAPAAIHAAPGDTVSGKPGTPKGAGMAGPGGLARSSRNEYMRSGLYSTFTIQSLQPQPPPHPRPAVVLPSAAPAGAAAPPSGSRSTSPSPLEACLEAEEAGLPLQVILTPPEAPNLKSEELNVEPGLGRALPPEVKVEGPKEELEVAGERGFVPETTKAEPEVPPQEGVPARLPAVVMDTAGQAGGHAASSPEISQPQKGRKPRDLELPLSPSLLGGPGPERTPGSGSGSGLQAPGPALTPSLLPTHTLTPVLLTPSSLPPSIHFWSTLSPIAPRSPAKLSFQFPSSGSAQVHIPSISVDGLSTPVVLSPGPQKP
# Outline: (§1)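 A tag-only sample was pooled with DNA-barcoded human transcription factors that had been expressed in yeast as GST fusions and captured on glutathione beads. The pools were incubated for 30 min at room temperature with 200 nmole of a random double-stranded 16-mer DNA library in Tris/NaCl/DTT/glycerol buffer, then washed, crosslinked with 0.1% formaldehyde, proximity-ligated (BsaI/T4 ligase, 1 h, 37 °C), PCR-amplified and sequenced on an Illumina NextSeq500. Binding signal is each hexamer's read frequency for a factor divided by its frequency for the tag-only sample.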
# GABPA = molecular target: T2, GABPA (Homo sapiens, UniProt Q06546 1-454)
# T2 sequence: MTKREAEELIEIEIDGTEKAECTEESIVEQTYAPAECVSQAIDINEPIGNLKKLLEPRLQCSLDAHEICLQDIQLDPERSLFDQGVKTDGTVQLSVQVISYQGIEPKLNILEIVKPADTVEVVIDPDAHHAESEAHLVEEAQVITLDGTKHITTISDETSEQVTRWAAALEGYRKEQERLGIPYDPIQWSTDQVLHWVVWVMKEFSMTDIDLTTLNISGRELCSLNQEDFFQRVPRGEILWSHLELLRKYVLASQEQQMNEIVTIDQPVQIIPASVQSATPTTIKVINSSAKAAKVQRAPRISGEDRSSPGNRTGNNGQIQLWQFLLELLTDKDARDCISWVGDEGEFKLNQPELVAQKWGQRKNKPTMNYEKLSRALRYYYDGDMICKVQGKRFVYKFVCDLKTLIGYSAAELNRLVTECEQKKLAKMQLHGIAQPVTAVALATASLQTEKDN
# Outline: as §1
# ERG = molecular target: T3, ERG (Homo sapiens, UniProt P11308 1-479)
# T3 sequence: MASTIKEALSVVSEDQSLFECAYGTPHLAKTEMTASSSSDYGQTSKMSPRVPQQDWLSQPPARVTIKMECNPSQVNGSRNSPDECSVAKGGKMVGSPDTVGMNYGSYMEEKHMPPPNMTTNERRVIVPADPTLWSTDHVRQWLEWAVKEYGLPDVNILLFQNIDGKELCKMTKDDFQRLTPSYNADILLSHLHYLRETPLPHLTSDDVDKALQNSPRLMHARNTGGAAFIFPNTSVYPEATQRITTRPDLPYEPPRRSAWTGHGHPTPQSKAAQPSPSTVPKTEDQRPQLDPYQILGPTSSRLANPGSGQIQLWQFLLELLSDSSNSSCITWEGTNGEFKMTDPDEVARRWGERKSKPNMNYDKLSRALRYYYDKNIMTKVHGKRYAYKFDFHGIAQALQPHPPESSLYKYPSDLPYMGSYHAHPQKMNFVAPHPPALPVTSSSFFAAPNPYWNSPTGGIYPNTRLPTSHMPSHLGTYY
# Outline: as §1
# ELF1 = ELF1 (Homo sapiens, UniProt P32519 1-619)
# ELF1, sequence (P32519 whole entry): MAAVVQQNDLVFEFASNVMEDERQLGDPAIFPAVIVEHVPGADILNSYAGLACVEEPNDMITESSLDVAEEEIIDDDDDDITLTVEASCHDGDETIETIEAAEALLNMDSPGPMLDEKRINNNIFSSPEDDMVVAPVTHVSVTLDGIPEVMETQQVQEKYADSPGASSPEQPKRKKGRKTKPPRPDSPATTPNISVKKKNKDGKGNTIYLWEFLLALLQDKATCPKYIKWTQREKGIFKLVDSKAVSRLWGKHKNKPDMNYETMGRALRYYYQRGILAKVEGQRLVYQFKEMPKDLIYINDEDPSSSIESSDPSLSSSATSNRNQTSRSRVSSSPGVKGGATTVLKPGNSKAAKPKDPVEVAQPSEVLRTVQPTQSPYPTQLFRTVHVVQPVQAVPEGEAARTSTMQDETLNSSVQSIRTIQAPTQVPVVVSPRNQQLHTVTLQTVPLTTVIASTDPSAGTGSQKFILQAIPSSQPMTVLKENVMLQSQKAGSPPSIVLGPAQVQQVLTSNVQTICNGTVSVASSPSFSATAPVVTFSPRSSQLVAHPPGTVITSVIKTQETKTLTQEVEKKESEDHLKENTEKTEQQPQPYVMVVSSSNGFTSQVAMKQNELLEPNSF
# Outline: as §1
# EHF = molecular target: T4, EHF (Homo sapiens, UniProt Q9NZC4 1-300)
# T4 sequence: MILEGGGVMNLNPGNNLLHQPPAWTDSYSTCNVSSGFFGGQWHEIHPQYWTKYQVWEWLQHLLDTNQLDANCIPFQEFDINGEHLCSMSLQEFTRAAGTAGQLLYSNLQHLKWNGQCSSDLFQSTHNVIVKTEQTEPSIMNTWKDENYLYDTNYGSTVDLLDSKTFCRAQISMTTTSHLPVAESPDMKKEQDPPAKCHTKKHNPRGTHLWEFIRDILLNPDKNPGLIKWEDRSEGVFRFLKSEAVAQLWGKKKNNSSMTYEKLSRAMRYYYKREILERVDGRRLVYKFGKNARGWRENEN
# Outline: as §1
# SPIB = SPIB (Homo sapiens, UniProt Q01892 1-262)
# SPIB, sequence (Q01892 whole entry): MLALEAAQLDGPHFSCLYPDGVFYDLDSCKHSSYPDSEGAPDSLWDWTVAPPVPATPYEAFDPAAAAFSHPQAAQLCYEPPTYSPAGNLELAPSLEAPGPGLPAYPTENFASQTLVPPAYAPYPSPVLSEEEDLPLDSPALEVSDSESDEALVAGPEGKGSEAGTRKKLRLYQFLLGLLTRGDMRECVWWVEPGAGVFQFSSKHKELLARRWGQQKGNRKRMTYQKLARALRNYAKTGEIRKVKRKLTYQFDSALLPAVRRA
# Outline: as §1
# FEV = molecular target: T5, FEV (Homo sapiens, UniProt Q99581 1-238)
# T5 sequence: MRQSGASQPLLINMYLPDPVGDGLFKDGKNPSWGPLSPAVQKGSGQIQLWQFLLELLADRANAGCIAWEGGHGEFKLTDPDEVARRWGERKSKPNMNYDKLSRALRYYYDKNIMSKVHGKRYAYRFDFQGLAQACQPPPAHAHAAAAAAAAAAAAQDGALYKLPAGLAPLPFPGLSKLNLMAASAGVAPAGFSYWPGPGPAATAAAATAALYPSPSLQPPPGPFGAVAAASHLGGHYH
# Outline: as §1
# ETV5 = ETV5 (Homo sapiens, UniProt P41161 1-510)
# ETV5, sequence (P41161 whole entry): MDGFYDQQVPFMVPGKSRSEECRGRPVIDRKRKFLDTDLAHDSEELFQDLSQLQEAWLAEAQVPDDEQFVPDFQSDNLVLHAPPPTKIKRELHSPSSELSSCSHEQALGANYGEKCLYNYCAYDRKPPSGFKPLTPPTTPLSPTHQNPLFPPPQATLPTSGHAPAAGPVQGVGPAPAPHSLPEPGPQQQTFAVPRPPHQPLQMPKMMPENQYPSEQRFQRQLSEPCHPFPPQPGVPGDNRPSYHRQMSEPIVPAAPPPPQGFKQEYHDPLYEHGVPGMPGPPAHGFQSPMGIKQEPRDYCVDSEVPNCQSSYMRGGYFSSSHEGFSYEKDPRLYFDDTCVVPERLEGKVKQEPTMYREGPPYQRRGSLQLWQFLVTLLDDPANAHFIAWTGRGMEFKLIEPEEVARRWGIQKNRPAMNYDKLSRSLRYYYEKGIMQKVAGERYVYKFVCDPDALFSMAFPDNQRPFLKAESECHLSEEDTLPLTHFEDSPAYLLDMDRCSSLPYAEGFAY
# Outline: as §1
# ELF4 = ELF4 (Homo sapiens, UniProt Q99607 1-663)
# ELF4, sequence (Q99607 whole entry): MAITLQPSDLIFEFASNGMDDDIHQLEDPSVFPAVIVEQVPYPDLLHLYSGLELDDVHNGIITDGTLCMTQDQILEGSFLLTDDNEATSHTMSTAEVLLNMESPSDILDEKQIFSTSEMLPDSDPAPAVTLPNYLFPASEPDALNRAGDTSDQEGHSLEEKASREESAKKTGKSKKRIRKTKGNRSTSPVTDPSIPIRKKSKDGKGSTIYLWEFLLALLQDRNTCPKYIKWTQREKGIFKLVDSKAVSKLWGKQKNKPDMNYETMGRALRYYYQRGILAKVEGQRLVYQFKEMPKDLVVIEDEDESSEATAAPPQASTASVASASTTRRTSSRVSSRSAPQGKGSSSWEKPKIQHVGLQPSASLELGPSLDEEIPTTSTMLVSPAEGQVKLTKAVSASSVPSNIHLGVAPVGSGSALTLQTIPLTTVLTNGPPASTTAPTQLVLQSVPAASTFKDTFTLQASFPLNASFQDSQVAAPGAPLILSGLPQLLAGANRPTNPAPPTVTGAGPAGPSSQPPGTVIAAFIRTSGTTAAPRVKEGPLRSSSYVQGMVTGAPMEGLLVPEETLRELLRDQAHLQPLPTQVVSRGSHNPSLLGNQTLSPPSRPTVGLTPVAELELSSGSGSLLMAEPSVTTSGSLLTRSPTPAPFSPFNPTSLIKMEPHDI
# Outline: as §1
# ELK4 = molecular target: T6, ELK4 (Homo sapiens, UniProt P28324-2 1-405)
# T6 sequence: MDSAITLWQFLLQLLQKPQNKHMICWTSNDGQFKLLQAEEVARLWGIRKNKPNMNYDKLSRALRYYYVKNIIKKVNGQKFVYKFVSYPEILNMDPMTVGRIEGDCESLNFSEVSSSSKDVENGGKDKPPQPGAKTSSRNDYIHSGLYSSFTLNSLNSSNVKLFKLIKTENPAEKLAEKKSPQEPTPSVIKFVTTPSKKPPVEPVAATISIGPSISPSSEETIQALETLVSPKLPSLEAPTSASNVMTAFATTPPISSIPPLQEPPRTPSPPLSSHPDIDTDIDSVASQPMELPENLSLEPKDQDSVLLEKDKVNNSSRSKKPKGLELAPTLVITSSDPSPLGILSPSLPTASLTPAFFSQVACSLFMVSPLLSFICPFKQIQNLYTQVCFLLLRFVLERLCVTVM
# Outline: as §1
sequence,measurement,setting,value
ACGACC,binding signal,ELK1,"1.21 fold enrichment (6-mer frequency, TF over GST control)"
same,binding signal,GABPA,"1.11 fold enrichment (6-mer frequency, TF over GST control)"
same,binding signal,ERG,"1.1 fold enrichment (6-mer frequency, TF over GST control)"
same,binding signal,ELF1,"1.21 fold enrichment (6-mer frequency, TF over GST control)"
same,binding signal,EHF,"1.1 fold enrichment (6-mer frequency, TF over GST control)"
same,binding signal,SPIB,"1.07 fold enrichment (6-mer frequency, TF over GST control)"
same,binding signal,FEV,"1.22 fold enrichment (6-mer frequency, TF over GST control)"
same,binding signal,ETV5,"1.17 fold enrichment (6-mer frequency, TF over GST control)"
same,binding signal,ELF4,"1.26 fold enrichment (6-mer frequency, TF over GST control)"
same,binding signal,ELK4,"1.14 fold enrichment (6-mer frequency, TF over GST control)"

# From article PMC7862700, “An all-to-all approach to the identification of sequence-specific readers for epigenetic DNA modifications on cytosine”
